Compounds without any hit were thinned out: in the full panel of roughly 83,000, 20% have a hit.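 Testing used 96-well plates and a 48-hour single-concentration exposure. Example: -40 means 40% of the starting cells died.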 The source made the active and inactive calls. The calls were made as follows: active = growth percent below 10; inactive = the rest.
Key:
Assay in all cases: NCI-60 one-dose screen, 48 h (100 = growth as untreated, 0 = no growth, -100 = all killed)
Settings in all cases: 10 µM unless noted
SR leukemia = tested on: SR leukemia
RPMI-8226 leukemia = tested on: RPMI-8226 leukemia
OVCAR-8 ovarian = tested on: OVCAR-8 ovarian
OVCAR-5 ovarian = tested on: OVCAR-5 ovarian
OVCAR-4 ovarian = tested on: OVCAR-4 ovarian
SK-OV-3 ovarian = tested on: SK-OV-3 ovarian
IGROV1 ovarian = tested on: IGROV1 ovarian
OVCAR-3 ovarian = tested on: OVCAR-3 ovarian
HS 578T breast = tested on: HS 578T breast
T-47D breast = tested on: T-47D breast
BT-549 breast = tested on: BT-549 breast
MDA-MB-435 melanoma = tested on: MDA-MB-435 melanoma
SW-620 colon = tested on: SW-620 colon
MCF7 breast = tested on: MCF7 breast
HCT-116 colon = tested on: HCT-116 colon
HCC-2998 colon = tested on: HCC-2998 colon
KM12 colon = tested on: KM12 colon
NCI/ADR-RES ovarian = tested on: NCI/ADR-RES ovarian

Measured: growth

O=C(CCN1CCCC1)Nc1ccc2c(NCCc3ccccc3)c3ccccc3nc2c1
active: SR leukemia -16.1% | RPMI-8226 leukemia -41.9% | OVCAR-8 ovarian 3.23% | OVCAR-5 ovarian 7.44% | OVCAR-4 ovarian -24.6% | SK-OV-3 ovarian -6.92% | IGROV1 ovarian -6.54% | OVCAR-3 ovarian -37.8% | HS 578T breast -25.1% | T-47D breast 1.89% | BT-549 breast -15.3% | MDA-MB-435 melanoma -92.1% | SW-620 colon -44.9% | MCF7 breast -19.4% | HCT-116 colon -38.2% | HCC-2998 colon -56.8% | KM12 colon -15.6%

Cc1cc(C)c(S(=O)(=O)Oc2ccccc2[N+](=O)[O-])c(C)c1
active: OVCAR-3 ovarian -24.1% | NCI/ADR-RES ovarian 8.3% | MDA-MB-435 melanoma -2.54% | SW-620 colon 8.04%
inactive: SR leukemia 15.7% | RPMI-8226 leukemia 24.2% | OVCAR-8 ovarian 29.8% | OVCAR-5 ovarian 43.4% | OVCAR-4 ovarian 42.9% | SK-OV-3 ovarian 41.2% | IGROV1 ovarian 30.2% | T-47D breast 38.8% | BT-549 breast 40.6% | MCF7 breast 13.3% | HCT-116 colon 19.7% | HCC-2998 colon 32.1% | KM12 colon 23%

CCCOc1ccc(/C=N/Nc2cc(C)nc3ccc(Cl)cc23)cc1
inactive: OVCAR-5 ovarian 96.3% | OVCAR-4 ovarian 48.5% | SK-OV-3 ovarian 89.1% | IGROV1 ovarian 42.1% | HS 578T breast 89% | T-47D breast 45.9% | BT-549 breast 102% | KM12 colon 16.5%
active: SR leukemia -35.5% | RPMI-8226 leukemia -20.2% | OVCAR-8 ovarian -44.6% | OVCAR-3 ovarian -27.5% | MDA-MB-435 melanoma -40.4% | SW-620 colon -75.5% | MCF7 breast -20.5% | HCT-116 colon -74.8% | HCC-2998 colon -39.9%

O=C(Cc1ccc(/C=C/C(=O)c2ncc[nH]2)cc1)Nc1ccc(Cl)cc1
inactive: OVCAR-5 ovarian 41.7% | OVCAR-4 ovarian 37.5% | SK-OV-3 ovarian 64.3% | IGROV1 ovarian 27.9% | NCI/ADR-RES ovarian 19.5% | T-47D breast 23.2% | BT-549 breast 29.3% | MDA-MB-435 melanoma 23.8% | MCF7 breast 13% | HCC-2998 colon 79.4%
active: SR leukemia 0.986% | RPMI-8226 leukemia -29.2% | OVCAR-8 ovarian -6.61% | OVCAR-3 ovarian -4.9% | SW-620 colon -35.3% | HCT-116 colon -47.5% | KM12 colon -39%

CCc1ccc(CNc2ccc(N3CCOCC3)c(C(=O)O)c2)cc1
inactive: SR leukemia 104% | RPMI-8226 leukemia 109% | OVCAR-8 ovarian 102% | OVCAR-5 ovarian 99.9% | OVCAR-4 ovarian 110% | SK-OV-3 ovarian 103% | IGROV1 ovarian 102% | OVCAR-3 ovarian 104% | NCI/ADR-RES ovarian 98.6% | T-47D breast 86.3% | BT-549 breast 105% | MDA-MB-435 melanoma 108% | SW-620 colon 111% | MCF7 breast 86.2% | HCT-116 colon 86.1% | HCC-2998 colon 104%

COc1cc(/C=N/NC(=O)c2cnn3c2NC(c2ccccc2)C3)ccc1OCc1ccccc1 (configuration not stated)
inactive: RPMI-8226 leukemia 43.7% | OVCAR-5 ovarian 33.2% | SK-OV-3 ovarian 18.9% | IGROV1 ovarian 12.2% | NCI/ADR-RES ovarian 35% | HCC-2998 colon 32.8%
active: SR leukemia 0.0936% | OVCAR-8 ovarian 2.7% | OVCAR-4 ovarian -21.9% | OVCAR-3 ovarian -63.4% | T-47D breast 8.39% | BT-549 breast -6.73% | MDA-MB-435 melanoma -28.3% | SW-620 colon -1% | MCF7 breast 0.769% | HCT-116 colon -15.1% | KM12 colon 2.22%

COc1cccc(-c2nc3occn3c2-c2ccnc(NCCCNS(=O)(=O)c3ccc(C(F)(F)F)cc3)n2)c1
inactive: SR leukemia 97.2% | RPMI-8226 leukemia 79.3% | OVCAR-8 ovarian 87% | OVCAR-5 ovarian 128% | OVCAR-4 ovarian 76.4% | SK-OV-3 ovarian 81.9% | IGROV1 ovarian 90.5% | OVCAR-3 ovarian 100% | HS 578T breast 98.2% | T-47D breast 39.1% | BT-549 breast 93.4% | MDA-MB-435 melanoma 76.3% | SW-620 colon 124% | MCF7 breast 79.8% | HCT-116 colon 83.9% | HCC-2998 colon 124% | KM12 colon 91.5%

C=C(C)[C@@H]1CC[C@]2(C(=O)N3CCN(C)CC3)CC[C@]3(C)[C@H](CC[C@@H]4[C@@]5(C)CC[C@H](OCCC#N)C(C)(C)[C@@H]5CC[C@]43C)[C@@H]12
inactive: RPMI-8226 leukemia 29.7% | OVCAR-5 ovarian 129% | OVCAR-4 ovarian 48.8% | SK-OV-3 ovarian 109% | IGROV1 ovarian 98.2% | OVCAR-3 ovarian 103% | HS 578T breast 104% | T-47D breast 91.7% | BT-549 breast 107% | MDA-MB-435 melanoma 107% | MCF7 breast 77.7% | HCT-116 colon 44.4% | HCC-2998 colon 102% | KM12 colon 48.2%
active: SR leukemia 3.86% | OVCAR-8 ovarian 6.81% | SW-620 colon 7.33%

COc1ccc(CC(C)=C(c2ccc(OCCN3CCCCCC3)cc2)c2ccc(OCCN3CCCCCC3)cc2)cc1
active: SR leukemia -32.2% | RPMI-8226 leukemia -57.9% | OVCAR-8 ovarian -78.1% | OVCAR-5 ovarian -95.9% | OVCAR-4 ovarian -83.9% | SK-OV-3 ovarian -90.1% | IGROV1 ovarian -77.8% | OVCAR-3 ovarian -89.2% | HS 578T breast -61% | T-47D breast -73.3% | BT-549 breast -75.9% | MDA-MB-435 melanoma -98.2% | SW-620 colon -90.5% | MCF7 breast -90.2% | HCC-2998 colon -91.8% | KM12 colon -97.4%

COc1cc2nc(-c3ccc(C(F)(F)F)cc3)cc(OCCCN3CCCC3)c2cc1OC
inactive: SR leukemia 19.4% | RPMI-8226 leukemia 21.6% | OVCAR-8 ovarian 48.7% | OVCAR-5 ovarian 56.9% | OVCAR-4 ovarian 57.1% | SK-OV-3 ovarian 88.6% | IGROV1 ovarian 36.2% | OVCAR-3 ovarian 64.8% | HS 578T breast 64.4% | T-47D breast 38.4% | BT-549 breast 28.8% | SW-620 colon 28.6% | MCF7 breast 44.7% | HCT-116 colon 23.6% | HCC-2998 colon 70% | KM12 colon 36.4%
active: MDA-MB-435 melanoma -21.1%

COc1ccc(C(=O)Cn2c(C(=O)c3ccccc3)nc3ccccc32)cc1
active: RPMI-8226 leukemia -6.46% | OVCAR-3 ovarian 5.28% | NCI/ADR-RES ovarian -28.3% | MDA-MB-435 melanoma -43.3%
inactive: SR leukemia 13% | OVCAR-8 ovarian 49.3% | OVCAR-5 ovarian 62% | OVCAR-4 ovarian 40.4% | SK-OV-3 ovarian 73% | IGROV1 ovarian 10.1% | T-47D breast 38.1% | BT-549 breast 51.7% | SW-620 colon 10.6% | MCF7 breast 17.5% | HCT-116 colon 15.7% | HCC-2998 colon 26.5% | KM12 colon 20.4%

CCN(CC)c1ccc(/C=N/NC(=O)CSc2nc3ccccc3c(=O)n2Cc2ccc(S(N)(=O)=O)cc2)c(O)c1
inactive: SR leukemia 10.4% | RPMI-8226 leukemia 17.1% | OVCAR-8 ovarian 20.4% | OVCAR-5 ovarian 45% | OVCAR-4 ovarian 12.6% | SK-OV-3 ovarian 21.6% | IGROV1 ovarian 26.4% | OVCAR-3 ovarian 15% | HS 578T breast 63% | BT-549 breast 33.6% | MDA-MB-435 melanoma 13.8% | SW-620 colon 21.4% | MCF7 breast 13.3% | HCT-116 colon 21.5% | HCC-2998 colon 20.3% | KM12 colon 15.2%
active: T-47D breast 6.32%

COc1cc2oc(-c3cccc(C(=O)Nc4ccc(Cl)cc4)c3)cc(=O)c2c(O)c1OC
active: OVCAR-4 ovarian -30.4%
inactive: SR leukemia 65.1% | RPMI-8226 leukemia 70% | OVCAR-8 ovarian 16.3% | OVCAR-5 ovarian 79.1% | SK-OV-3 ovarian 58.3% | IGROV1 ovarian 54% | OVCAR-3 ovarian 30.4% | NCI/ADR-RES ovarian 37.3% | T-47D breast 47.2% | BT-549 breast 60.1% | MDA-MB-435 melanoma 61% | SW-620 colon 73.6% | MCF7 breast 80.9% | HCT-116 colon 39.9% | HCC-2998 colon 96.5% | KM12 colon 62%

O=C(CCN1CCCC1)Nc1ccc2c(NCCCCc3ccccc3)c3ccccc3nc2c1
active: SR leukemia -29% | RPMI-8226 leukemia -42.7% | OVCAR-8 ovarian 1.13% | OVCAR-5 ovarian 7.16% | OVCAR-4 ovarian -74.6% | IGROV1 ovarian -18.1% | OVCAR-3 ovarian -82.6% | HS 578T breast -9.34% | T-47D breast -27.2% | MDA-MB-435 melanoma -91.2% | SW-620 colon -60.5% | MCF7 breast -75.9% | HCT-116 colon -70.8% | HCC-2998 colon -90.9% | KM12 colon -79.1%
inactive: SK-OV-3 ovarian 53.9% | BT-549 breast 56.9%

CC1(C)CC[C@]23CC[C@]4(C)[C@H](CC[C@@H]5[C@@]6(C)CCCNC(C)(C)[C@@H]6CC[C@]54C)[C@H]2[C@H]1OC3
inactive: SK-OV-3 ovarian 75.8% | BT-549 breast 76.4%
active: SR leukemia -30.2% | RPMI-8226 leukemia -29.7% | OVCAR-8 ovarian -45.6% | OVCAR-5 ovarian 8.55% | OVCAR-4 ovarian -51.2% | IGROV1 ovarian -58.7% | OVCAR-3 ovarian -31.2% | HS 578T breast -9.12% | T-47D breast 2.46% | MDA-MB-435 melanoma -80% | SW-620 colon -71.9% | MCF7 breast -25% | HCT-116 colon -99.4% | HCC-2998 colon -55.5% | KM12 colon -69%

O=C(/C(=C\c1ccc([N+](=O)[O-])cc1)S(=O)Cc1ccc(Cl)cc1)c1ccc(Cl)cc1 (configuration not stated)
active: RPMI-8226 leukemia 1.3%
inactive: SR leukemia 15% | OVCAR-8 ovarian 73.6% | OVCAR-5 ovarian 73.6% | OVCAR-4 ovarian 81.1% | SK-OV-3 ovarian 105% | IGROV1 ovarian 62.7% | OVCAR-3 ovarian 73.7% | HS 578T breast 85.1% | T-47D breast 51.6% | BT-549 breast 94.6% | MDA-MB-435 melanoma 82.6% | SW-620 colon 28% | MCF7 breast 49% | HCC-2998 colon 80.4% | KM12 colon 73.8%

NC(=O)CSSCC(N)=O
inactive: SR leukemia 85.2% | RPMI-8226 leukemia 91.4% | OVCAR-8 ovarian 101% | OVCAR-5 ovarian 105% | OVCAR-4 ovarian 111% | SK-OV-3 ovarian 109% | IGROV1 ovarian 97.8% | OVCAR-3 ovarian 114% | HS 578T breast 97.6% | NCI/ADR-RES ovarian 105% | T-47D breast 103% | MDA-MB-435 melanoma 91.6% | SW-620 colon 95.3% | MCF7 breast 103% | HCT-116 colon 91.6% | KM12 colon 101%

C[C@H]1[C@H](C)CC[C@]2(C(=O)Nc3ccc4ncccc4c3)CC[C@]3(C)C(=CC[C@@H]4[C@@]5(C)CCCNC(C)(C)[C@@H]5CC[C@]43C)[C@H]12
active: SR leukemia -49.2% | RPMI-8226 leukemia -42.3% | OVCAR-8 ovarian -80.5% | IGROV1 ovarian -73.3% | OVCAR-3 ovarian -45.1% | HS 578T breast -53.3% | MDA-MB-435 melanoma -91.8% | SW-620 colon -83.9% | MCF7 breast -83.4% | HCT-116 colon -100% | HCC-2998 colon -84.4% | KM12 colon -60.5%
inactive: OVCAR-5 ovarian 74.9% | OVCAR-4 ovarian 27.8% | SK-OV-3 ovarian 103% | T-47D breast 78% | BT-549 breast 92%

From PubChem BioAssay (NCI)
